# Measurements as given in PubChem BioAssay AID1259420 (Broad Institute, 2018).
# “And” between values parts separate entries of the source, which are not always exact repeats. Equal values may be shown once. Screen size: about 1,000 compounds; about 250 (25%) were called active. About 31% were inconclusive and are not listed. The rule behind the calls is not given here. These entries were drawn from the full list. Potency and affinity values are given separately.
# Test: compound activity on host-cell Toxoplasma growth – dose response (AID 1259420);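 note: host cells were HeLa; final incubation lasted 72 hours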
# Details: Toxoplasma gondii growth in host cells, no IFN-gamma; at 19.5 µM unless noted
row,SMILES,max activity
1,CC(=O)N1CCN(C(C)C)C(c2nnc3ccc(C(=O)N4CCCC4)cn23)C1 (stereo not drawn),-12.1% [at 10 µM] (inactive)
2,Cc1cccc(S(=O)(=O)N2CC[C@@H]3[C@@H](CO)Nc4ccc(-c5ccccc5F)cc4[C@@H]32)c1,-19% [at 0.6 µM] (inactive)
3,COc1ccccc1-c1ccc2c(c1)[C@H]1[C@H](CCN1S(=O)(=O)c1ccc(C)cc1)[C@@H](CO)N2,21.4% (inactive)
4,O=S(=O)(c1cccc(F)c1)N1CC[C@@H]2[C@H]1c1cc(Br)ccc1N[C@@H]2CO,7.04% (inactive)
5,COc1ccccc1-c1ccc2c(c1)[C@H]1[C@H](CCN1Cc1ccccc1F)[C@@H](CO)N2,20.2% (inactive)
6,CCC(=O)N1CC[C@@H]2[C@H]1c1cc(C#Cc3ccccc3F)ccc1N[C@@H]2CO,-12.6% (inactive)
7,COC[C@]12CCC[C@@H]1CN(S(=O)(=O)c1cccc(OC)c1)C2,17.2% (inactive)
8,CN(C)CCN1CCC2(CCCN(C(=O)C3CCOC3)C2)C1=O (stereo not drawn),31.3% (inactive)
9,COCC1CN(C(=O)c2ccccc2F)Cc2cnn(CC3CC3)c21 (stereo not drawn),-15.3% [at 10 µM] (inactive)
10,Cc1ccccc1-c1ccc([C@@H]2[C@@H](CO)N3C(=O)CN(C(=O)c4ccncc4)C[C@@H]23)cc1,15% [at 0.16 µM] (inactive)
11,COc1ccccc1S(=O)(=O)N1CC[C@H]2[C@H](CO)Nc3ccc(-c4ccc(C#N)cc4)cc3[C@H]21,19% [at 21 µM] (inactive)
12,c1cc(-c2nccn2CCn2ccnc2)ccn1,7.6% [at 0.16 µM] (inactive)
13,O=C(NCc1ccccc1)c1cc(-c2cnc(N3CCCC3)nc2)cn1CC1CC1,-17.4% [at 10 µM] (inactive)
14,O=C(Nc1ccccc1)c1ncn2c1CN(CC1CC1)S(=O)(=O)c1ccccc1-2,-5.31% [at 1.2 µM] (inactive)
15,COc1ccccc1C#Cc1ccc([C@H]2[C@@H](CO)N3CCCCN(C(=O)C4CCC4)C[C@H]23)cc1,11% [at 0.16 µM] (inactive)
16,CN(C)CCOCC12CCCOC1CCN(C(=O)c1cccn1C)C2 (stereo not drawn),-18.9% [at 5 µM] (inactive)
17,CC(C)COC1CC2(CCN(C(=O)c3cccn3C)CC2)C1,9.82% [at 0.3 µM] (inactive)
18,CC(C)C#Cc1ccc([C@@H]2[C@@H](CO)N3C(=O)CN(C(=O)NC4CCCC4)C[C@H]23)cc1,-5.34% (inactive)
19,COCC(=O)N1CC(=O)N2[C@H](CO)[C@H](c3ccc(C#CC4CC4)cc3)[C@@H]2C1,-9.08% [at 5 µM] (inactive)
20,COc1ccc(-c2ccc([C@@H]3[C@@H](CO)N4C(=O)CN(C(=O)C5CC5)C[C@@H]34)cc2)cc1,19.5% [at 21 µM] (inactive)
21,CN1CCCN(CC2(O)CCNC2)CC1 (stereo not drawn),11.3% [at 0.08 µM] (inactive)
22,Cc1cccc(-c2ccc([C@H]3[C@H]4CN(C(=O)c5ccc6c(c5)OCO6)CC(=O)N4[C@H]3CO)cc2)c1,11.6% (inactive)

row,SMILES,max activity
1,COc1ccc(-c2ccc3c(c2)[C@H]2[C@H](CCN2C(=O)Nc2ccccc2OC)[C@H](CO)N3C)cc1,-12.3% [at 0.6 µM] (inactive)
2,Cc1cccc(-c2ccc([C@@H]3[C@@H](CO)N4C(=O)CN(C(=O)c5ccc6c(c5)OCO6)C[C@H]34)cc2)c1,-5.13% [at 0.3 µM] (inactive)
3,CN1c2ccc(C3=CCCCC3)cc2[C@@H]2[C@@H](CCN2C(=O)C2CCOCC2)[C@H]1CO,-17.2% [at 5 µM] (inactive)
4,N#Cc1ccc(-c2ccc3c(c2)[C@H]2[C@H](CCN2C(=O)C2CCCCC2)[C@@H](CO)N3)cc1,-26.1% [at 5 µM] (inactive)
5,N#Cc1ccc(-c2ccc3c(c2)[C@@H]2[C@@H](CCN2C(=O)C2CCCCC2)[C@@H](CO)N3)cc1,24.3% (inactive)
6,CCc1cnc(N2CCc3cc(C(=O)NCC4CC4)c(N(C)C)nc3CC2)nc1,11.8% [at 0.6 µM] (inactive)
7,CO[C@@H]1CCN(S(=O)(=O)N(C)C)C[C@@H]1Cc1cccc(C)c1,-8.52% [at 10 µM] (inactive)
8,CCCCOCCOCCOCc1cc2c(cc1CCC)OCO2,-10.5% [at 10 µM] (inactive)
9,Cc1nc(N2CCCC2)nc2c1CCN(C(=O)c1ccoc1C)CC2,-19.1% [at 10 µM] (inactive)
10,Cc1cc2nc(CN3CCCC(CCc4ccc(F)cc4F)C3)cc(=O)n2[nH]1 (stereo not drawn),5.72% (inactive)
11,O=C(Nc1ccc(F)cc1)N1CC(=O)N2[C@H](CO)[C@@H](c3ccc(-c4cccc(F)c4)cc3)[C@H]2C1,13.4% (inactive)
12,O=C(c1cnccn1)N1CC(=O)N2[C@H](CO)[C@H](c3ccc(-c4cccc(F)c4)cc3)[C@@H]2C1,-10.6% [at 0.3 µM] (inactive)
13,Cc1ccc(-c2ccc([C@H]3[C@H]4CN(C(=O)NC(C)C)CC(=O)N4[C@H]3CO)cc2)cc1,-10.6% [at 0.6 µM] (inactive)
14,O=C(c1cnccn1)N1CC(=O)N2[C@H](C1)[C@@H](c1ccc(-c3cccc(F)c3)cc1)[C@@H]2CO,25.6% (inactive)
15,C/C=C/c1ccc([C@H]2[C@@H](CO)N3C(=O)CN(C(=O)Nc4ccc(F)cc4)C[C@@H]23)cc1,-13% [at 0.16 µM] (inactive)
16,O=C(c1cnccn1)N1CC(=O)N2[C@H](C1)[C@H](c1ccc(-c3cccc(F)c3)cc1)[C@@H]2CO,-9.23% [at 0.16 µM] (inactive)
17,O=C(c1cnccn1)N1CC(=O)N2[C@H](CO)[C@H](c3ccc(-c4cccc(F)c4)cc3)[C@H]2C1,15.4% (inactive) and 19.8% (inactive)
18,O=C(Nc1ccc(F)cc1)N1CC(=O)N2[C@H](CO)[C@@H](c3ccc(-c4cccc(F)c4)cc3)[C@@H]2C1,-6.88% (inactive)
19,CC1CCCCN1C(=O)c1ccnn1-c1ccc2ccc(-c3ccccc3)cn12 (stereo not drawn),-6.05% [at 5 µM] (inactive)
20,CC(=O)O[C@@H]1CC2C(C)(CC[C@H](O)C2(C)C)C2CC[C@]3(C)C(=CC(=O)O[C@H]3c3ccoc3)C21C (stereo partly drawn),-5.91% [at 10 µM] (inactive)
21,CC(C)n1cnc2c(NCC3CC3)nc(C3CCN(C(=O)c4cccc(F)c4F)CC3)cc21,5.98% [at 1.2 µM] (inactive)
